{"source": "PubChem BioAssay (NCI)", "note": "The panel holds about 83,000 compounds, 20% with a hit somewhere; the sample as a whole holds those more often.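 The test compound was applied at a single concentration to cells in 96-well plates for 48 hours, and percent growth was recorded.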 Values without a mark were called inactive. Activity calls are given as the source filed them. The calls were made as follows: active = growth percent below 10; inactive = the rest.", "data": [{"tested_on": "DU-145 prostate", "test": "NCI-60 one-dose screen, 48 h (100 = growth as untreated, 0 = no growth, -100 = all killed)", "details": "10 µM unless noted", "values": [{"compound": "COc1cc(C2CC(C3C(=O)N(C)C(=O)N(C)C3=O)=NN2C=O)cc(OC)c1OC", "note": "(stereo not given)", "growth": "111%"}, {"compound": "C=C1CCC2C3(C)COC(c4ccccc4)OC3CCC2(C)C1C/C=C1/C(=O)OCC1OC(C)=O", "note": "(stereo not given)", "growth": "108%"}, {"compound": "Clc1ccc(C2=NN(c3ccc(Cl)cc3)C(c3cccc(Nc4ccnc5cc(Cl)ccc45)c3)C2)cc1", "note": "(stereo not given)", "growth": "96.2%"}, {"compound": "CC(=O)N1N=C(c2ccc(Nc3nc(NCCO)nc(NCCO)n3)cc2)CC1c1ccc(Cl)cc1", "note": "(stereo not given)", "growth": "98.6%"}, {"compound": "O=C(c1ccccc1)c1ccc(Oc2ccc([N+](=O)[O-])cc2[N+](=O)[O-])cc1", "growth": "95.9%"}, {"compound": "O=C(C(=O)N1CCOCC1)c1cn(CCCn2cc(C(=O)C(=O)N3CCOCC3)c3ccccc32)c2ccccc12", "growth": "115%"}, {"compound": "CC(C)CC1NC(=O)C(CCCN)NC(=O)C(C(C)C)NC(=O)C2CCCN2C(=O)C(Cc2ccccc2)NC(=O)C(CC(C)C)NC(=O)C(CCCN)NC(=O)C(C(C)C)NC(=O)C2CCCN2C(=O)C(Cc2ccccc2)NC1=O", "note": "(stereo not given)", "growth": "-52.5% (active)"}, {"compound": "Cc1csc(C#Cc2cncc(O)c2)n1", "growth": "116%"}, {"compound": "COc1cc(/C=C/C(=O)C(C(=O)/C=C/c2ccc(OC(=O)CCNC34CC5CC(CC(C5)C3)C4)c(OC)c2)C(=O)CCNC23CC4CC(CC(C4)C2)C3)ccc1OC(=O)CCNC12CC3CC(CC(C3)C1)C2", "note": "(stereo not given)", "growth": "-48.8% (active)"}, {"compound": "C/C=C(/C(=C/C)c1ccc(O)cc1)c1ccc(O)cc1", "growth": "28.2%"}, {"compound": "COc1cc(/C=C/C(=O)CC(=O)/C=C/c2ccc(OC(=O)CCNC34CC5CC(CC(C5)C3)C4)c(OC)c2)ccc1OC(=O)CCNC12CC3CC(CC(C3)C1)C2", "growth": "-7.16% (active)"}, {"compound": "Oc1c(Cl)cc(Cl)c(Cl)c1Cc1c(O)c(Cl)cc(Cl)c1Cl", "growth": "28.2%"}, {"compound": "COc1cc(C2CC(c3ccc(C)cc3)=NN2C=O)ccc1OCCN(C)C", "note": "(stereo not given)", "growth": "105%"}, {"compound": "NS(=O)(=O)c1cc(C2(O)NC(=O)c3ccccc32)ccc1Cl", "note": "(stereo not given)", "growth": "116%"}, {"compound": "CCn1cnc(C[C@H](NC(=O)[C@H](CCCCNC(=O)Nc2cc(C(F)(F)F)cc(C(F)(F)F)c2)NC(=O)Nc2cc(C(F)(F)F)cc(C(F)(F)F)c2)C(=O)OC)c1", "growth": "-69.5% [100 µM] (active)"}, {"compound": "CS(=O)(=O)N1CCN(Cc2cc3nc(-c4cccc5[nH]ncc45)nc(N4CCOCC4)c3s2)CC1", "note": "(tested in a mixture with another compound)", "growth": "21.3%"}, {"compound": "CN(C)c1ccc(-c2nc3ncc(Br)cc3o2)cc1", "growth": "99.8%"}, {"compound": "COc1ccc(-c2cc(-c3nnc(SCC(=O)Nc4ccc(C(C)=O)cc4)n3-c3ccccc3)c3ccccc3n2)cc1OC", "growth": "110%"}, {"compound": "Nc1nc(NC2CC2)c2ncn(C3C=CC(CO)C3)c2n1", "note": "(stereo not given)", "growth": "126%"}, {"compound": "C[C@]12CCC(=O)C=C1CC[C@H]1[C@@H]3C[C@@H](O)[C@](O)(C(=O)CO)[C@@]3(C)C[C@H](O)[C@@]12F", "growth": "92.4%"}, {"compound": "NS(=O)(=O)c1cc2c(cc1Cl)NC=NS2(=O)=O", "growth": "111%"}, {"compound": "COc1cnc2c(c1)C(=O)c1c-2n(CCCn2ccnc2)c(=O)c2cc(F)ccc12", "growth": "-56.4% (active)"}, {"compound": "NC(=O)c1cc(Br)cc(Br)c1NS(=O)(=O)c1ccccc1", "growth": "110%"}, {"compound": "CN(C)c1ccc(-n2nc3ccccc3n2)cc1", "growth": "101%"}, {"compound": "CC1CN(C2CCCCC2)C(=O)NC1=O", "note": "(stereo not given)", "growth": "113%"}, {"compound": "O=C1C=CC(=O)N1c1ccccc1N1C(=O)C=CC1=O", "growth": "110%"}, {"compound": "Cc1n(Cc2ccc3ccccc3c2)c2ccccc2[n+]1Cc1ccc2ccccc2c1", "growth": "0.672% (active)"}, {"compound": "C[C@H]1O[C@@H](O[C@H]2[C@@H](O)C[C@H](O[C@H]3[C@@H](O)C[C@H](O[C@H]4CC[C@]5(C)C6C[C@@H](O)[C@]7(C)[C@@H](C8=CC(=O)OC8)CC[C@]7(O)C6CC[C@@H]5C4)O[C@@H]3C)O[C@@H]2C)C[C@H](O)[C@@H]1O", "note": "(stereo not given in full)", "growth": "-100% (active)"}, {"compound": "O=C(CNc1ccc2c(c1)C(=O)c1ccccc1C2=O)Nc1ccc2c(c1)C(=O)c1ccccc1C2=O", "growth": "-100% (active)"}, {"compound": "Cc1sc2nc(N3CCCCC3)[nH]c(=O)c2c1C", "growth": "111%"}, {"compound": "NC(=NCCCCCCN=C(N)/N=C(\\N)Nc1ccc(Cl)cc1)/N=C(\\N)Nc1ccc(Cl)cc1", "growth": "33.2%"}, {"compound": "COc1cc(NC(=O)NCc2ccco2)ccc1-c1ccc(NC(=O)NCc2ccco2)cc1OC", "growth": "56.6%"}, {"compound": "CSc1nc(Nc2ccc(S(=O)(=O)Nc3ccon3)cc2)c(C#N)c(-c2ccc(Cl)cc2)n1", "growth": "106%"}, {"compound": "COP(=O)(OC)C(c1ccc(O)cc1)(c1ccc(O)cc1)c1ccc(O)cc1", "growth": "105%"}, {"compound": "C=C1CCC2C(C)(COC(=O)CC)C(OC(=O)CC)CCC2(C)C1C/C=C1/C(=O)OCC1OC(=O)CC", "note": "(stereo not given)", "growth": "28.9%"}, {"compound": "Cc1cnc2nc(-c3ccc(N(C)C)cc3)cn2c1", "growth": "109%"}, {"compound": "Cc1ccc2nc3c(n2c1)C(=O)C(=O)c1ccccc1-3", "growth": "-89.5% (active)"}, {"compound": "CC(C)=CCCC(C)c1ccc(C)c2c1OCN(CC1CCNCC1)C2", "note": "(stereo not given)", "growth": "93.9%"}, {"compound": "CCOc1cc(/C=C/C(=O)C(C(=O)/C=C/c2ccc(OC(=O)CNc3nc4ccccc4[nH]3)c(OCC)c2)C(=O)CNc2nc3ccccc3[nH]2)ccc1OC(=O)CNc1nc2ccccc2[nH]1", "growth": "-24.8% (active)"}, {"compound": "COc1ccc(C(=O)/C=C/c2cccc(Nc3ccnc4cc(Cl)ccc34)c2)cc1", "growth": "37%"}]}]}
